Measured values reported in PubChem BioAssay (NCATS).
Where “and” joins values, the source holds several entries; their conditions need not be identical. Equal values may be shown once. Results filed as inconclusive are left out. Calls of active or inactive are those of the source. Unless noted, calls follow the shape of the dose curve; as a rule, active = well fitted curve in the direction sought with a large enough effect; inconclusive = small, poorly fitted or top-dose-only effect, or another doubt; inactive = no such curve, though single readings can be large; an effect the other way counts as inactive or inconclusive.

How the values were obtained:
[1] = target: Alpha-galactosidase A (Homo sapiens) (UniProt P06280); assay: Counterscreen for Glucocerebrosidase Inhibitors: qHTS Assay for Human alpha-Galactosidase at pH 4.5 (AID 992); also: 0% is about no effect
Sequence of Alpha-galactosidase A (Homo sapiens) (P06280 whole entry, looked up): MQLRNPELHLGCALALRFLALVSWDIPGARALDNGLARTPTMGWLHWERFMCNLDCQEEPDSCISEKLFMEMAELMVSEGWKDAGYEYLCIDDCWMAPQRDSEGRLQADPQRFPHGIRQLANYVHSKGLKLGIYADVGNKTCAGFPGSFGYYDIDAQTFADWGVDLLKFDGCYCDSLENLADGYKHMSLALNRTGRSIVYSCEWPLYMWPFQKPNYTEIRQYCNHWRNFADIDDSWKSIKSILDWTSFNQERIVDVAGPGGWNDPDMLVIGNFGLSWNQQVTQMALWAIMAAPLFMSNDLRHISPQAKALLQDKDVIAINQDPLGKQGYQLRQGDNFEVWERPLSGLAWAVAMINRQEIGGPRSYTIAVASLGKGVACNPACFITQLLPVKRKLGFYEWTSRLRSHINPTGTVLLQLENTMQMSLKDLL
Method in brief: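 Human enzyme (2 nM) with 80 uM 4-methylumbelliferyl alpha-D-galactopyranoside in 50 mM citric acid, 0.005% Tween-20, pH 4.5, 20 min at room temperature. Compounds 0.7 nM–77 uM; fluorescence Ex 365/Em 440 after pH 10 stop; AC50 from Hill fits.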

[2] = target: alpha-glucosidase (Oryza sativa, rice) (UniProt Q653V4); assay: Counterscreen for Glucocerebrosidase Inhibitors: qHTS Assay for Rice alpha-Glucosidase at pH 5.0 (AID 997);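 also: 0% = full activity with enzyme and -100% = basal without enzyme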
Method in brief: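 Rice alpha-glucosidase (4 nM final) with 400 uM 4-methylumbelliferyl-alpha-D-glucopyranoside in citrate buffer pH 5.0, 20 min at room temperature, stopped at pH 10; fluorescence 365/440 nm, compounds 0.7 nM–77 uM, AC50 from Hill fits.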

[3] = Validation of Assay for Modulators of Lamin A Splicing (AID 1459; active = well fitted curve in the direction sought with a large enough effect in the signal ratio; the % refers to the signal ratio;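 also: cells exposed to compound for two days before reading; 0% is about no effect; ratio rise marks activators and ratio drop marks inhibitors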)
Method in brief: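 Splicing correction is reported by an EGFP-containing lamin A minigene in stably transfected S3 HeLa cells, while DsRed2 controls for viability and nonspecific signal. Cells are exposed to compounds for 48 hrs before the GFP over RFP ratio is taken.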

[4] = qHTS Assay for Lipid Storage Modulators (AID 1519; calls by dose curve; as to activity change, negative = inhibition: % is scaled to controls: 0 for no effect and ±100 for the full control effect); conditions: Drosophila S3 cells, BODIPY lipid droplet/cell ratio, laser cytometry, cells loaded with oleic acid
Method in brief: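 Cells seeded at 5,000 per well were treated with compounds over a concentration series and loaded with oleic acid (400 uM, as added). Lipid droplet fluorescence (488 nm excitation, 500-530 nm channel) was read by laser-scanning cytometry and normalized to 20 uM Triacsin C.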

[5] = target: DNA repair nuclease/redox regulator APEX1 (Homo sapiens) (UniProt P27695); assay: qHTS Validation Assay for Inhibitors of the Human Apurinic/apyrimidinic Endonuclease 1 (APE1) (AID 1705;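 also: TAMRA fluorescence gain over two minutes as APE1 cuts a quenched THF abasic duplex; % is scaled to controls: 0 for no effect and ±100 for the full control effect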)
Sequence of DNA repair nuclease/redox regulator APEX1 (Homo sapiens) (P27695 whole entry, looked up): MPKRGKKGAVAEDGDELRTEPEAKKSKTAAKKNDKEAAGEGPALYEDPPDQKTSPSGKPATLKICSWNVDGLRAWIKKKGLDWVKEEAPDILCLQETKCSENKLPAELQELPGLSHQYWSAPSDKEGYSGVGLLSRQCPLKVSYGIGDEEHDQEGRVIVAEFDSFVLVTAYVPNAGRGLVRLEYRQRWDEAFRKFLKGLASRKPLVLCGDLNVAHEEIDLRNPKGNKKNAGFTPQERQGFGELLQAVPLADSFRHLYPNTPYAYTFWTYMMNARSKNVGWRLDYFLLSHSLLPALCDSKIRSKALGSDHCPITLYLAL
Method in brief: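 Endonuclease activity of human APE1 is followed as dequenching when the enzyme incises a tetrahydrofuran abasic site in a short duplex labelled 5'-TAMRA/3'-BHQ-2 (50 nM final), after 15 min enzyme–compound preincubation at room temperature.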

[6] = Counterscreen for APE1 Inhibitors: Fluorescent Dye Displacement Validation Assay (AID 1707);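 also: plate controls were ThO with dsDNA and no compound for no effect and ThO without dsDNA for full effect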
Method in brief: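 Thiazole Orange (250 nM) bound to 50 nM TAMRA-labelled dsDNA with tetrahydrofuran abasic site; displacement by DNA-binding compounds lowers fluorescence. Buffer 50 mM Tris-HCl pH 7.5, 50 mM NaCl, 2 mM MgCl2, 0.01% Tween-20; endpoint read at 480/540 nm.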

[7] = Cell Viability - LYMP2-022 (AID 987);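 also: 0% = DMSO alone and full effect = tetraoctylammonium bromide at 92 µM; nearly all actives have a fitted effect of over 55% in size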
Method in brief: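 qHTS: human lymphoblastoid cells 2500/well; 5 hr 37 C; cpd added; 24 hr 37 C; CellTiter-Glo, 30 min RT; luminescence. AC50 via Hill fit; tetraoctylammonium bromide positive ctrl.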

[8] = Cell Viability - LYMP2-024 (AID 988);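 also: plate controls were DMSO only for no effect and 92 µM tetraoctylammonium bromide for full effect; nearly all actives have a fitted effect of over 60% in size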
Method in brief: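 Steps: seed 2500 cells/well, 5 hr 37 C; add compound, 24 hr 37 C; add CellTiter-Glo, 30 min room temperature; read luminescence. AC50 derived by Hill modelling of concentration-dependent ATP loss.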

[9] = Cell Viability - LYMP2-026 (AID 989);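 also: cells exposed to compound for 24 h at 37 °C; % is scaled to controls: 0 for no effect and ±100 for the full control effect; nearly all actives have a fitted effect of over 50% in size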
Method in brief: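 Luminescent ATP signal (CellTiter-Glo, 30 min room temperature) measures viable lymphoblastoid cells after 24 hr compound treatment at 37 C. Decreased ATP reflects acute toxicity; AC50 values come from Hill-equation modeling.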

[10] = Cell Viability - LYMP1-002 - Assay at 24 hr (AID 993); also: % is scaled to controls: 0 for no effect and ±100 for the full control effect
Method in brief: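 Cells plated 2500/well, 5 hr 37 C; compounds added, 24 hr 37 C; CellTiter-Glo added, 30 min RT; luminescence read. Tetraoctylammonium bromide positive control. Hill-equation AC50.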

[11] = measured here: cell count channel max response
[12] = measured here: lipid channel max response

O=C1NCC2(CCN(CCc3ccccc3)CC2)O1
outcome [1]: inactive | outcome [2]: inactive | outcome [3]: inactive | activity change, negative = inhibition ([4]; at 25.7 µM (top of the series)): -2.42% (inactive) | activity change, negative = inhibition ([4]; at 57.5 µM (top of the series)): 11.9% (inactive) and -0.152% (inactive) | max response [4, 11]: -3.3% and 25.9% and -24.6% | max response [4, 12]: -4.45% and 48.5% and -24.1% | outcome [5]: inactive | outcome [6]: inactive

CC(C)[C@H](CO)Nc1nc(Nc2ccc(C(=O)O)c(Cl)c2)c2ncn(C(C)C)c2n1
activity change, negative = inhibition ([4]; at 57.5 µM (top of the series)): 6.65% (inactive) | max response [4, 11]: 12.5% | max response [4, 12]: 19.1%

CC(=O)CCCCn1c(=O)c2c(ncn2C)n(C)c1=O
outcome [1]: inactive | outcome [2]: inactive | activity change, negative = inhibition ([4]; at 25.7 µM (top of the series)): -2.17% (inactive) | activity change, negative = inhibition ([4]; at 57.5 µM (top of the series)): 7.3% (inactive) | max response [4, 11]: 6.56% and 15.7% | max response [4, 12]: 4.54% and 26.5% | outcome [5]: inactive | outcome [6]: inactive

COc1cccc(-c2cc(=O)c3ccccc3o2)c1N
outcome [1]: inactive | outcome [2]: inactive | activity change, negative = inhibition ([4]; at 57.5 µM (top of the series)): 1.98% (inactive) | max response [4, 11]: 13.8% | max response [4, 12]: 15.5% | outcome [5]: inactive | outcome [6]: inactive

CCN1CCC[C@H]1CNC(=O)c1cc(S(N)(=O)=O)ccc1OC
outcome [1]: inactive | outcome [2]: inactive | activity change, negative = inhibition ([4]; at 25.7 µM (top of the series)): -2.7% (inactive) | activity change, negative = inhibition ([4]; at 57.5 µM (top of the series)): -2.29% (inactive) and -0.529% (inactive) | max response [4, 11]: -6.81% and 8.22% and 14.9% | max response [4, 12]: -10.9% and 9.44% and 14.1% | outcome [5]: inactive | outcome [6]: inactive

Clc1ccc(Cn2c(CN3CCCC3)nc3ccccc32)cc1
outcome [1]: inactive | outcome [2]: inactive | outcome [3]: inactive | outcome [5]: inactive | outcome [6]: inactive

O=c1cc(-c2ccccc2)oc2cc(O)cc(O)c12
activity change, negative = inhibition ([4]; at 25.7 µM (top of the series)): -11.6% (inactive) | activity change, negative = inhibition ([4]; at 57.5 µM (top of the series)): 1.96% (inactive) and -20.6% (inactive) | max response [4, 11]: -13.1% and 8.12% and 6.97% | max response [4, 12]: -20.8% and 15.3% and -13.5%

COc1cc(O)c2c(c1)C(=O)c1cc(C)cc(O)c1C2=O
activity change, negative = inhibition ([4]; at 57.5 µM (top of the series)): 2.34% (inactive) | max response [4, 11]: 7.65% | max response [4, 12]: 11.5%

c1ccc2c(Cc3c[nH]c4ccccc34)c[nH]c2c1
activity change, negative = inhibition ([4]; at 57.5 µM (top of the series)): 12.9% (inactive) | max response [4, 11]: 7.31% | max response [4, 12]: 20.3%

CC(=O)c1ccc(S(=O)(=O)NC(=O)NC2CCCCC2)cc1
Potency [7]: inactive | Potency [8]: inactive | Potency [9]: inactive | outcome [1]: inactive | Potency [10]: inactive | outcome [2]: inactive | activity change, negative = inhibition ([4]; at 25.7 µM (top of the series)): -0.412% (inactive) | activity change, negative = inhibition ([4]; at 57.5 µM (top of the series)): 2.09% (inactive) | max response [4, 11]: -7.61% and -6.03% | max response [4, 12]: -6.16% and -3.34% | outcome [5]: inactive | outcome [6]: inactive

NCCS
outcome [1]: inactive | outcome [2]: inactive | activity change, negative = inhibition ([4]; at 57.5 µM (top of the series)): 0.57% (inactive) | max response [4, 11]: -11.3% | max response [4, 12]: -9.57% | outcome [5]: inactive | outcome [6]: inactive

O=c1cc(-c2ccccc2)oc2cc(O)c(O)c(O)c12
activity change, negative = inhibition ([4]; at 57.5 µM (top of the series)): 6.99% (inactive) | max response [4, 11]: -15.3% | max response [4, 12]: -4.95%

CN(C)CCC(c1ccccc1)c1ccccn1 (configuration not stated)
Potency [7]: inactive | Potency [8]: inactive | Potency [9]: inactive | Potency [10]: inactive | activity change, negative = inhibition ([4]; at 57.5 µM (top of the series)): 5.69% (inactive) | max response [4, 11]: 23.2% | max response [4, 12]: 33.1% | outcome [5]: inactive | outcome [6]: inactive

CC(C)NCC(O)COc1cccc2[nH]ccc12 (configuration not stated)
outcome [1]: inactive | outcome [2]: inactive | activity change, negative = inhibition ([4]; at 57.5 µM (top of the series)): 10.5% (inactive) | max response [4, 11]: -0.51% | max response [4, 12]: 13.4% | outcome [5]: inactive | outcome [6]: inactive

COc1ccccc1N1CCN(CCCNc2cc(=O)n(C)c(=O)n2C)CC1
outcome [1]: inactive | outcome [2]: inactive | activity change, negative = inhibition ([4]; at 25.7 µM (top of the series)): 0.233% (inactive) | activity change, negative = inhibition ([4]; at 57.5 µM (top of the series)): 1.54% (inactive) | max response [4, 11]: -9.35% and -6.19% | max response [4, 12]: -9.3% and -4.74% | outcome [5]: inactive | outcome [6]: inactive

C[C@@H](O)[C@H]1C(=O)N2C(C(=O)O)=C(S[C@@H]3CN[C@H](C(=O)N(C)C)C3)[C@H](C)[C@H]12
activity change, negative = inhibition ([4]; at 25.7 µM (top of the series)): -1.28% (inactive) | max response [4, 11]: -4.15% | max response [4, 12]: -5.75%

CCCNC(=O)NS(=O)(=O)c1ccc(Cl)cc1
Potency [7]: inactive | Potency [8]: inactive | Potency [9]: inactive | outcome [1]: inactive | Potency [10]: inactive | outcome [2]: inactive | activity change, negative = inhibition ([4]; at 25.7 µM (top of the series)): -1.71% (inactive) | max response [4, 11]: 8.45% | max response [4, 12]: 7.5% | outcome [5]: inactive | outcome [6]: inactive

COc1ccc(-c2coc3cc(O)cc(O)c3c2=O)cc1
activity change, negative = inhibition ([4]; at 57.5 µM (top of the series)): 4.62% (inactive) and -2.47% (inactive) | max response [4, 11]: -4.41% and 15.8% | max response [4, 12]: 0.883% and 14.1%

COc1ccc(C2Sc3ccccc3N(CCN(C)C)C(=O)C2OC(C)=O)cc1 (configuration not stated)
activity change, negative = inhibition ([4]; at 57.5 µM (top of the series)): 6.14% (inactive) | max response [4, 11]: 15.8% | max response [4, 12]: 23.3%

CCCCCCCCCCCC1=C(O)C(=O)C=C(O)C1=O
activity change, negative = inhibition ([4]; at 57.5 µM (top of the series)): 11.6% (inactive) and 5.79% (inactive) | max response [4, 11]: 14.8% and -11.9% | max response [4, 12]: 24.3% and -12.6%

NC(N)=Nc1nc(CSCC/C(N)=N/S(N)(=O)=O)cs1
outcome [1]: inactive | outcome [2]: inactive | activity change, negative = inhibition ([4]; at 25.7 µM (top of the series)): -0.328% (inactive) | activity change, negative = inhibition ([4]; at 57.5 µM (top of the series)): 0.654% (inactive) | max response [4, 11]: 10.2% and -8.15% | max response [4, 12]: 9.12% and -7.51% | outcome [5]: inactive | outcome [6]: inactive
